Of roughly 8,800 targets only a part is listed; those with a hit were picked by preference. About 0.5% of all pairs of compound and target were hits. A number with no mark means an inactive call.
What was measured:
Test in all cases: log2 fold change, soluble protein after heating vs DMSO (PISA); higher = thermal stabilisation; K562 lysate, 10 uM; active = over 0.2 and 3.5 SD of the protein, either way, in both replicates (recomputed)
lapatinib = compound: CS(=O)(=O)CCNCc1ccc(-c2ccc3ncnc(Nc4ccc(OCc5cccc(F)c5)c(Cl)c4)c3c2)o1 [lapatinib]
How it was run: (§1)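 Log-two fold change in thermal stability relative to solvent controls is reported from duplicates. For each sample, crude K562 extract from dounce-homogenised pellets in PBS pH 7.4 with 1 mM MgCl2, at 1 mg/mL protein, was treated with 10 μM compound for 30 min. Aliquots heated for 3 min across 48°C-58°C were pooled, brought to 0.5% NP-40 at 4°C and cleared at 21,000xg for 90 min. The supernatant was quantified by TMTpro 16plex LC-MS/MS with channel sums equalised.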

pictilisib = compound: CS(=O)(=O)N1CCN(Cc2cc3nc(-c4cccc5[nH]ncc45)nc(N4CCOCC4)c3s2)CC1 [pictilisib]
How it was run: as §1

crizotinib = compound: C[C@@H](Oc1cc(-c2cnn(C3CCNCC3)c2)cnc1N)c1c(Cl)ccc(F)c1Cl [crizotinib]
How it was run: as §1

[1] = compound: C[C@H](C1=CC=C(C=C1)C(=O)NC2=C3C=CNC3=NC=C2)N
How it was run: as §1

duvelisib = compound: C[C@H](Nc1ncnc2nc[nH]c12)c1cc2cccc(Cl)c2c(=O)n1-c1ccccc1 [duvelisib]
How it was run: as §1

gandotinib = compound: Cc1cc(Nc2cc(CN3CCOCC3)c3nc(C)c(Cc4ccc(Cl)cc4F)n3n2)n[nH]1 [gandotinib]
How it was run: as §1

tozasertib = compound: Cc1cc(Nc2cc(N3CCN(C)CC3)nc(Sc3ccc(NC(=O)C4CC4)cc3)n2)n[nH]1 [tozasertib]
How it was run: as §1

doramapimod = compound: Cc1ccc(-n2nc(C(C)(C)C)cc2NC(=O)Nc2ccc(OCCN3CCOCC3)c3ccccc23)cc1 [doramapimod]
How it was run: as §1

bafetinib = compound: Cc1ccc(NC(=O)c2ccc(CN3CC[C@H](N(C)C)C3)c(C(F)(F)F)c2)cc1Nc1nccc(-c2cncnc2)n1 [bafetinib]
How it was run: as §1

[2] = compound: Cc1cccc(CC(=O)N2CCc3c2ccc(-c2cn(C)c4ncnc(N)c24)c3F)n1
How it was run: as §1

nilotinib = compound: Cc1cn(-c2cc(NC(=O)c3ccc(C)c(Nc4nccc(-c5cccnc5)n4)c3)cc(C(F)(F)F)c2)cn1 [nilotinib]
How it was run: as §1

[3] = compound: Cc1nc(Nc2n[nH]c3c2CN(C(=O)N[C@H](CN(C)C)c2ccccc2)C3(C)C)c2sccc2n1
How it was run: as §1

dasatinib = compound: Cc1nc(Nc2ncc(C(=O)Nc3c(C)cccc3Cl)s2)cc(N2CCN(CCO)CC2)n1 [dasatinib]
How it was run: as §1

[4] = compound: Cc1ncc(-c2ccnc(Nc3ccc(S(C)(=O)=O)cc3)n2)n1C(C)C
How it was run: as §1

[5] = compound: Cn1cc(-c2ccc3c(c2)CCN3C(=O)Cc2cccc(C(F)(F)F)c2)c2c(N)ncnc21
How it was run: as §1

quisinostat = compound: Cn1cc(CNCC2CCN(c3ncc(C(=O)NO)cn3)CC2)c2ccccc21 [quisinostat]
How it was run: as §1

tipifarnib = compound: Cn1cncc1[C@@](N)(c1ccc(Cl)cc1)c1ccc2c(c1)c(-c1cccc(Cl)c1)cc(=O)n2C [tipifarnib]
How it was run: as §1

[6] = compound: NC(=O)Nc1cc(-c2cccc(F)c2)sc1C(=O)N[C@H]1CCCNC1
How it was run: as §1

[7] = compound: NC(=O)c1cnc(N[C@@H]2CCCC[C@@H]2N)nc1Nc1cccc(-n2nccn2)c1
How it was run: as §1

[8] = compound: NC1(c2ccc(-c3nc4ccn5c(=O)[nH]nc5c4cc3-c3ccccc3)cc2)CCC1
How it was run: as §1

Chain of UniProt Q8TDG4 (Q8TDG4 whole entry, looked up): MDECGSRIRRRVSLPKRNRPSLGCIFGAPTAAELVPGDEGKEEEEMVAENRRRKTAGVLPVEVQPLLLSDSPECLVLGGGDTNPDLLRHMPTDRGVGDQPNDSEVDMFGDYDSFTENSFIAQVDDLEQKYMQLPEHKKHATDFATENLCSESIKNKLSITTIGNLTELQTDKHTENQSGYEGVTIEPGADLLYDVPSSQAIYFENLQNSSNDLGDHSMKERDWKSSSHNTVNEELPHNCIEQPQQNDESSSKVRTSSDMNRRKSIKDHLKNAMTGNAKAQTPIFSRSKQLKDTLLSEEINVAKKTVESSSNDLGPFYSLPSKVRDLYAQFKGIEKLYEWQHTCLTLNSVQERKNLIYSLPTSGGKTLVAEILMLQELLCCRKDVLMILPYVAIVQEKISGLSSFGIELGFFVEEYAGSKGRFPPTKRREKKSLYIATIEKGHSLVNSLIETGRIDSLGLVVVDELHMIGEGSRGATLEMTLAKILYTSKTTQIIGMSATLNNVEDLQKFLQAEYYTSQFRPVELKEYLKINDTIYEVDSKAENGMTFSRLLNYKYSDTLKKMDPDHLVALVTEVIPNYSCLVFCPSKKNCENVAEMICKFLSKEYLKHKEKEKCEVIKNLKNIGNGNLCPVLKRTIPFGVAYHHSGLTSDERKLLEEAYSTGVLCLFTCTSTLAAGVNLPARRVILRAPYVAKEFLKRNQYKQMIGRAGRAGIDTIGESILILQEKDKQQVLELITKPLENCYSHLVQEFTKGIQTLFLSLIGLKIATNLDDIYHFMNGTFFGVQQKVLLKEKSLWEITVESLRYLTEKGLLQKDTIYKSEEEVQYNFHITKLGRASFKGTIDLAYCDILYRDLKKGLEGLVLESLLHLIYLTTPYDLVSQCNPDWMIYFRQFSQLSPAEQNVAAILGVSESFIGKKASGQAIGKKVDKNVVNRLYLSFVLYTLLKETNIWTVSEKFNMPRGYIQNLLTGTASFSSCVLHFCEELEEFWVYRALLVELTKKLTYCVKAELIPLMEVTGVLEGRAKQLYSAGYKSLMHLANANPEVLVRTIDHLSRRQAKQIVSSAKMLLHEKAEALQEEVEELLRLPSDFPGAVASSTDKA
Chain of UniProt Q14527 (Q14527 whole entry, looked up): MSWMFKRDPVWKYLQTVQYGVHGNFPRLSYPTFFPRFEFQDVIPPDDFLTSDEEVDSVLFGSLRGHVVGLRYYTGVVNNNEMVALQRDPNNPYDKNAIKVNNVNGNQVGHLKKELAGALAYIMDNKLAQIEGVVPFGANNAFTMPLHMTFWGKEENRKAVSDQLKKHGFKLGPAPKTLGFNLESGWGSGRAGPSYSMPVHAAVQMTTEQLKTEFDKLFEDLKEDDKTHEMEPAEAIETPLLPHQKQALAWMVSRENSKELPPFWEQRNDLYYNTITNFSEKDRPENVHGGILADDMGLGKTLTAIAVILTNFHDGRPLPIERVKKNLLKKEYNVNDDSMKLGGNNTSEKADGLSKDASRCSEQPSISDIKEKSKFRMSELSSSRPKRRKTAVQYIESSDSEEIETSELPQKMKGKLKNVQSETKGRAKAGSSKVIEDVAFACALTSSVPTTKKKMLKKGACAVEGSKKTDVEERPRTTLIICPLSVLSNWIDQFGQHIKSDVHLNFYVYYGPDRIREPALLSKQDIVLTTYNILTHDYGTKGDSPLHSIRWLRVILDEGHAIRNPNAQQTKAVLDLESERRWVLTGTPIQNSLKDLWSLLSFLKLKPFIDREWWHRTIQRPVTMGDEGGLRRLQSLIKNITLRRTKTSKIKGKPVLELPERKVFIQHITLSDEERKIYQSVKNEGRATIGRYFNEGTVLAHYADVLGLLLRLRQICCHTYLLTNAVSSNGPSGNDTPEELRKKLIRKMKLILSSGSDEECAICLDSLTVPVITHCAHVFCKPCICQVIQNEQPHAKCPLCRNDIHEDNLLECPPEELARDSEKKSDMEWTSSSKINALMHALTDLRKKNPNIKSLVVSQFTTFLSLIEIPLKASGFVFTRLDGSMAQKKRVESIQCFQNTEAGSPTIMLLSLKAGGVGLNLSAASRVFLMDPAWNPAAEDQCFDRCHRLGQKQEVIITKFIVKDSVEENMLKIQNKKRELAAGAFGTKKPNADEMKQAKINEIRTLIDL
Chain of UniProt P41229 (P41229 whole entry, looked up): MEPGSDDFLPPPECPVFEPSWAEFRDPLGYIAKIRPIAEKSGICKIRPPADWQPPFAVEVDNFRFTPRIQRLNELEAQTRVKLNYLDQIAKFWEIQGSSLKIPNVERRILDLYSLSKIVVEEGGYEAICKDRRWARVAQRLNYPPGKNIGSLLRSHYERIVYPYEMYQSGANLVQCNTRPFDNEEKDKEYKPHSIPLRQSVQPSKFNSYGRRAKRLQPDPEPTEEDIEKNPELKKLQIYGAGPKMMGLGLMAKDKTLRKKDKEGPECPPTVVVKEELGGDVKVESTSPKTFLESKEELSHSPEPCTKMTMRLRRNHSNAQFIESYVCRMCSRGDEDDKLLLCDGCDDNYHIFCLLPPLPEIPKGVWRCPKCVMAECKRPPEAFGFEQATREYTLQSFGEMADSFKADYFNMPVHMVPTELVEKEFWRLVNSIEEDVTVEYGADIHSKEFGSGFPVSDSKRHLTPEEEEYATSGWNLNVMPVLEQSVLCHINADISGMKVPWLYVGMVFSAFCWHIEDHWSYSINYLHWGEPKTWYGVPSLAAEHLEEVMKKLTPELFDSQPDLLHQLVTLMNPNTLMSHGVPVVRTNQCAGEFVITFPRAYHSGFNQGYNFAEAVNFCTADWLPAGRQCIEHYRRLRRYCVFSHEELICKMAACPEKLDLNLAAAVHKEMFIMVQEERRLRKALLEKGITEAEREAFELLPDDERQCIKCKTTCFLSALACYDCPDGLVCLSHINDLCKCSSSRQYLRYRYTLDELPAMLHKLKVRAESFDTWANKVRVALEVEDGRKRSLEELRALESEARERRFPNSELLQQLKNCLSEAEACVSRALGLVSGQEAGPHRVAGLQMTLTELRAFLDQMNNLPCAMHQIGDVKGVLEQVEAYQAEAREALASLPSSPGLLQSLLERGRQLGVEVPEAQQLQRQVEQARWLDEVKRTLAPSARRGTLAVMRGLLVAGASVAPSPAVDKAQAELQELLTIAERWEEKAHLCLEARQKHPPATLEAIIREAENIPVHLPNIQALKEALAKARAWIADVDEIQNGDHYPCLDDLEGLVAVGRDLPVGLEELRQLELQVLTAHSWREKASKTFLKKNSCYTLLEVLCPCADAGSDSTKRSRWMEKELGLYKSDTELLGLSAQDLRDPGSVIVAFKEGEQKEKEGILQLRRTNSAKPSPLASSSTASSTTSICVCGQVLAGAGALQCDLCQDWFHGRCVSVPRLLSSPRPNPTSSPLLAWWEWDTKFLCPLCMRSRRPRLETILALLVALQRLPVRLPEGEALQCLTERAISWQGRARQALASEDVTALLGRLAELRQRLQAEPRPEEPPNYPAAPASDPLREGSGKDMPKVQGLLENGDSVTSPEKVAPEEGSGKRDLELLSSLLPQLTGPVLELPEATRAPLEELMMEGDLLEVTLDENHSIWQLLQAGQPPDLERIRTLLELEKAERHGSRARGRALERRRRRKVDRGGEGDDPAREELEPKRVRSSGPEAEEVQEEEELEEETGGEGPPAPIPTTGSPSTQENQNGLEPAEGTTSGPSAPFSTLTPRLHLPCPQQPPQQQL
Chain of UniProt Q5T447 (Q5T447 whole entry, looked up): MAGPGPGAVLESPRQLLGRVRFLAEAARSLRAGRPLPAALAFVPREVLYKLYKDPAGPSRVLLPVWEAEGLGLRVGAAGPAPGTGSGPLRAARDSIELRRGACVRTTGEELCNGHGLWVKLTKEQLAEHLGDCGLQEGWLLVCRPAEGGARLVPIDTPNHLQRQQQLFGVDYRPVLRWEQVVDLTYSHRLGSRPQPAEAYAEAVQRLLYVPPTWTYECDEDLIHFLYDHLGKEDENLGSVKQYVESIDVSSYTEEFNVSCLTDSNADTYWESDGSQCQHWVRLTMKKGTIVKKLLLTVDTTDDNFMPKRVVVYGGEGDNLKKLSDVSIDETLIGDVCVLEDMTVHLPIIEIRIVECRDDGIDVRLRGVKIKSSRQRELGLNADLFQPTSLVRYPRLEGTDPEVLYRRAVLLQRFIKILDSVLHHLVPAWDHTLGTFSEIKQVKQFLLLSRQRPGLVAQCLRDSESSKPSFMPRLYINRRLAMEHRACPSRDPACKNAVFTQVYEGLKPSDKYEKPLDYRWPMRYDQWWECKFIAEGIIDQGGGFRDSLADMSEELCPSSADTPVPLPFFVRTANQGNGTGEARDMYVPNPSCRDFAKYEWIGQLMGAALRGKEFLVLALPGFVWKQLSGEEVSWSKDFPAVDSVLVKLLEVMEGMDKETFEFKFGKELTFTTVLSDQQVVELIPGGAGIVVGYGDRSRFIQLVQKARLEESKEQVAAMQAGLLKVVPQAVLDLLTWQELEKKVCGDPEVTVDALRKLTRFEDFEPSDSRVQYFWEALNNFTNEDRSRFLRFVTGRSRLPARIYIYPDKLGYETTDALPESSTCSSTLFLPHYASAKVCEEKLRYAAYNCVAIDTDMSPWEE
Chain of UniProt Q9HAV0 (Q9HAV0 whole entry, looked up): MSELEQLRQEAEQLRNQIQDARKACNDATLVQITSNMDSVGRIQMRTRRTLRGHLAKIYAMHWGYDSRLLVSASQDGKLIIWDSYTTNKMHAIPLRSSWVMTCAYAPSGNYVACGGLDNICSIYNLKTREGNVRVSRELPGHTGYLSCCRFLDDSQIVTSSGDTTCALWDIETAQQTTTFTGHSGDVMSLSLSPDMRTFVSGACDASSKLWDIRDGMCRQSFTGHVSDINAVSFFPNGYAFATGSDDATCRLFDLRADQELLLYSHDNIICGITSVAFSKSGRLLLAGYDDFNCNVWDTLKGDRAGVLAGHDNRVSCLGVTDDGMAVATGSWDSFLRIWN
Chain of UniProt Q6DN03 (Q6DN03 whole entry, looked up): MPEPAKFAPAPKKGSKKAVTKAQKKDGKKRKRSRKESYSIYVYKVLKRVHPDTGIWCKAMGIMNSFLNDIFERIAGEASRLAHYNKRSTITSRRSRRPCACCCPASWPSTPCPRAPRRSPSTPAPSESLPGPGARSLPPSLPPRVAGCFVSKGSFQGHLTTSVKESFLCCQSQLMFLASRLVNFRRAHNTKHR

Target	log2 fold change (lapatinib)	log2 fold change (pictilisib)	log2 fold change (crizotinib)	log2 fold change [1]	log2 fold change (duvelisib)	log2 fold change (gandotinib)	log2 fold change (tozasertib)	log2 fold change (doramapimod)	log2 fold change (bafetinib)	log2 fold change [2]	log2 fold change (nilotinib)	log2 fold change [3]	log2 fold change (dasatinib)	log2 fold change [4]	log2 fold change [5]	log2 fold change (quisinostat)	log2 fold change (tipifarnib)	log2 fold change [6]	log2 fold change [7]	log2 fold change [8]
HIST2H2BC (UniProt Q6DN03)	-0.024	0.02	-0.024	0.183	-0.083	-0.054	0.019	0.007	0.018	-0.019	0.003	-0.021	0.051	-0.01	-0.079	-0.014	0.037	0.016	-0.01	0.058
HK2 (UniProt P52789)	-0.003	-0.017	-0.069	0.043	0.007	-0.056	0.007	0.05	-0.076	0.004	0.065	-0.003	-0.052	0	0.033	-0.079	-0.01	0.048	0.035	-0.031
GNB4 (UniProt Q9HAV0)	0.031	-0.031	0.106	-0.058	0.015	0.094	-0.028	0.171	-0.033	0.074	-0.083	0.055	0.048	0.127	-0.097	0.042	0.048	-0.172	0.028	0.007
HECTD3 (UniProt Q5T447)	-0.047	-0.098	-0.034	-0.001	-0.006	-0.013	0.018	0.056	-0.13	-0.004	-0.004	0.041	-0.016	-0.012	0.006	0.026	0.059	0.05	0.003	0.056
GSK3A (UniProt P49840)	-0.026	0.207	0.069	-0.002	0.016	0.641 (active)	-0.017	0.002	0.008	-0.02	0.026	0.425	0.021	0.562 (active)	0.048	-0.009	-0.008	-0.024	0.099	-0.006
GMDS (UniProt O60547)	-0.019	-0.035	-0.01	0.004	0.012	-0.013	-0.016	0.018	0.001	-0.021	-0.023	0.05	-0.043	-0.03	-0.013	-0.041	0.029	0.038	-0.005	-0.029
HLCS (UniProt P50747)	-0.026	-0.022	-0.009	0.199	0.016	-0.002	0.006	0.026	-0.045	-0.007	-0.005	-0.005	0.012	-0.003	0.068	-0.022	-0.006	-0.011	0.024	0.02
KDM5C (UniProt P41229)	-0.085	-0.071	-0.043	0.034	-0.001	-0.135	0.016	0.04	-0.061	0.001	-0.021	-0.005	-0.032	0.022	0.033	-0.084	0.037	0.032	-0.037	-0.032
HLTF (UniProt Q14527)	0.045	0.061	-0.019	-0.063	-0.05	-0.021	0.004	-0.007	-0.087	0.035	-0.039	0.004	-0.041	-0.051	0.05	0.021	-0.148	0.102	0.055	-0.085
HADH isoform 2 (UniProt Q16836)	-0.011	0.04	0.031	0.057	-0.044	-0.05	0.053	-0.055	0.045	-0.055	-0.028	0.049	0.288 (active)	0.031	0.008	0.124	0.032	-0.006	0.029	-0.031
GTF2A1 (UniProt P52655)	0.034	0.011	0.055	0.327 (active)	0.009	-0.141	0.064	0.028	0.026	-0.111	0.024	-0.047	0.022	0.095	0.046	-0.039	0.021	-0.04	0.007	-0.012
HELQ (UniProt Q8TDG4)	0.002	-0.009	-0.011	-0.014	0.025	0.012	-0.01	0.042	-0.109	-0.033	-0.486 (active)	-0.433 (active)	0.021	0.051	-0.028	-0.024	0.033	-0.013	0.122	0.009
HAUS2 (UniProt Q9NVX0)	-0.033	-0.187	-0.055	0.167	0.049	-0.159	0.067	-0.047	0.005	-0.017	0.036	-0.033	-0.028	0.069	0.05	-0.04	-0.034	-0.014	-0.094	0.037
HAUS7 isoform 2 (UniProt Q99871)	0.022	0.012	-0.053	0.102	-0.063	-0.156	-0.113	0.072	-0.139	0.015	0.021	0.007	0.015	0.055	-0.026	-0.037	-0.011	0.063	0.024	-0.047
IMMT (UniProt C9J406)	0.017	0.082	-0.116	-0.461 (active)	0.003	0.048	0.015	-0.034	0.03	0.168	-0.044	0.09	0.045	0.012	0.051	0.022	-0.03	0	0.023	-0.038
HSPA8 (UniProt E9PN89)	0.046	0.05	-0.31	-0.706 (active)	0.004	0.169	0.074	0.314	-0.021	0.299	0.013	-0.008	-0.209	-0.055	-0.032	-0.415	0.006	0	0.084	-0.089

— the supplement of paper PMC10849652
